Screens (PubChem BioAssay)
Autofluor counter: flagged as autofluorescent in microsphere protease counterscreen; AID 624483; 360,000 compounds, 3.1% hits; fluorescence intensity (test concentration not listed); compound autofluorescence counterscreen, microsphere flow cytometry; stronger effect = higher value; in the data active = fluorescence intensity above about 16000; inconclusive = no clear call, values can overlap the other calls
BoNT-A LC inh2: blocks Botulinum neurotoxin A light chain protease | multiplex microsphere protease substrate cleavage, flow cytometry | AID 588499 | 360,000 compounds, 0.17% hits | inhibition, % at 10 µM; note: plate controls were buffer without enzyme for full effect and enzyme alone for no effect
BJeLR lethal: kills HRASV12-expressing BJeLR cells | BJeLR (HRASV12) viability, CellTiter-Glo ATP luminescence, 48 h | inhibition, % (no concentration beside the values) | 300,000 compounds, 0.17% hits | AID 1554; in the data active = inhibition above about 50%; inconclusive = no clear call, values can overlap the other calls
BH1578 lux ind: induces V. cholerae light production without autoinducers. V. cholerae BH1578 lux reporter, luminescence, 6 h. 350,000 compounds, 0.16% hits. AID 588436. activation, % at 18.7 µM; in the data active = activation mostly above about 9.7%, no sharp cut-off; inconclusive = no clear call, values can overlap the other calls; inactive = mostly below about 3.7%
BoNT-F LC inh: inhibitors of Botulinum neurotoxin F light chain protease. Multiplex microsphere protease cleavage assay, flow cytometry. inhibition, % at 10 µM. 360,000 compounds, 0.22% hits. AID 588497; in the data active = inhibition above about 35%, passing the limit was not always enough; inconclusive = no clear call, values can overlap the other calls; note: plate controls were buffer without enzyme for full effect and enzyme alone for no effect
Anthrax LF inh2: inhibitors of Bacillus anthracis lethal factor protease | P15917 | multiplex microsphere protease cleavage assay, LF | inhibition, % at 10 µM | 360,000 compounds, 0.12% hits | AID 588501; note: plate controls were buffer without enzyme for full effect and enzyme alone for no effect
Target sequence (P15917 whole entry, looked up): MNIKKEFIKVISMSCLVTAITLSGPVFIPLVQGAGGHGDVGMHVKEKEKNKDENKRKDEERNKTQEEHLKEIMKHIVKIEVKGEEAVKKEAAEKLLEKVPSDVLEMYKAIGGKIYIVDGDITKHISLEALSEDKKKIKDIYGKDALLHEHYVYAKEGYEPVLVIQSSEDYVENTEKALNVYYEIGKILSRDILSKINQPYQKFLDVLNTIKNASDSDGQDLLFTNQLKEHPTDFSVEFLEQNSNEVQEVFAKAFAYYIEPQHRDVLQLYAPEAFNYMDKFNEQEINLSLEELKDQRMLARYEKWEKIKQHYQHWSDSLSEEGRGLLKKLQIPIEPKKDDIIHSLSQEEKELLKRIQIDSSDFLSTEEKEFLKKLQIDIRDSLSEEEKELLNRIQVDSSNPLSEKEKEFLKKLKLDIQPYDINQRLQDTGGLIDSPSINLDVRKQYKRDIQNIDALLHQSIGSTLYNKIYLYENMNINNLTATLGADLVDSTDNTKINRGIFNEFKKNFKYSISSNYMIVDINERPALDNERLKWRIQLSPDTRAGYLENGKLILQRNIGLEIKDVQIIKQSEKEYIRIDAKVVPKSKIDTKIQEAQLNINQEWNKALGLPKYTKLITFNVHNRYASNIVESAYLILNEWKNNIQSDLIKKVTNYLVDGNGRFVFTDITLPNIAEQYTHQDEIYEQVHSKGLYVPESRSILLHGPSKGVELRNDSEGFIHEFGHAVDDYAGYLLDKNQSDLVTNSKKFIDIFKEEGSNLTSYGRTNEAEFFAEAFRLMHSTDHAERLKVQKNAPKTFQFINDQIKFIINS
The depositor's hits bear a star; i = inactive; u = inconclusive; x = not tested or not shown. A selection: hits, their analogues and other compounds. The true share with any hit is near 3.7%. Cut-off read from the data, not from the text of the source, unless noted: active = inhibition above about 30%; inconclusive = no clear call, values can overlap the other calls; inactive = below that.

SMILES | Autofluor counter | BoNT-A LC inh2 | BJeLR lethal | BH1578 lux ind | BoNT-F LC inh | Anthrax LF inh2
CCOC(=O)C1CCCN(C(=O)c2ccc(OCC)cc2)C1 (stereo not given) | 24552* | -0.9 | -4.4 | -5.9 | -2.4 | 1.1
Cc1ccccc1NC(=O)C1CC(Cl)=CCC1C(=O)O (stereo not given) | 21780* | 1.9 | -0.8 | i | -1.1 | -9.2
CNC[C@H]1Oc2cc(Br)ccc2S(=O)(=O)N([C@H](C)CO)C[C@H]1C | 3981 | -0.7 | x | -0.6 | -10.6 | -3.1
Clc1ccc(Cc2nc(-c3cccnc3)no2)cc1 | 21733* | 0.9 | 5.1 | -1.7 | 0.8 | -1.5
COc1cc(SC)ccc1C(=O)Nc1nc2ccccc2[nH]1 | 5124 | 0.3 | 121.2* | -0.2 | 4.1 | -2.0
CCOc1cc(NC(=S)NCC2CCCO2)c(OCC)cc1NC(=O)c1ccccc1 (stereo not given) | 24364* | -1.2 | -3.8 | i | -2.7 | -3.4
Cc1ccc(C(=O)Oc2ccc(C(=O)COC(=O)c3cnccn3)cc2)cc1 | 16162* | 0.4 | 6.6 | 4.2 | 1.7 | -0.2
CC12CCC(CC1O)C2C(=O)O (stereo not given) | 3760 | 0.2 | x | -3.1 | -0.4 | -2.0
O=C(CSc1nn(-c2ccccc2)c(=S)s1)NC(=O)NCc1ccco1 | 23530* | -1.5 | -11.9 | -0.2 | -1.3 | -0.5
Cn1c(=O)c2cc(NC(=S)NCc3ccccc3F)ccc2n1Cc1cccc(C(F)(F)F)c1 | 3555 | -0.2 | x | -5.0 | -3.1 | 0.8
Cc1ccc(N2C(=O)c3cccc4c([N+](=O)[O-])ccc(c34)C2=O)c2cccnc12 | 3438 | -0.9 | 51.9* | i | -2.5 | -3.6
COc1ccc(OC)c(NC(=O)Nc2nc(CN(C)C)cs2)c1 | 3186 | 0.7 | x | -0.7 | 8.2 | -6.3
CC1Oc2ccccc2N(CC(=O)N2CCc3ccccc32)C1=O (stereo not given) | 23145* | 0.9 | 0.2 | i | 0.1 | -3.9
Cc1ccc2[nH]c3c(=O)n(CCCN4CCN(C)CC4)cnc3c2c1 | 23434* | -3.2 | -4.3 | i | -5.7 | -0.3
CCS(=O)(=O)n1nc(-c2ccc(Cl)cc2)nc1SC | 22674* | -0.7 | -5.5 | i | -2.1 | -4.1
COC(=O)c1sccc1NC(=O)c1ccc(Br)s1 | 22720* | 0.2 | -6.6 | i | -0.1 | 2.5
O=C(c1ccc(Cl)cc1)c1cnc(Nc2ccccc2Cl)s1 | 20938* | u | 8.9 | 1.4 | -6.8 | -0.8
COc1ccc(CCNC(=O)CSc2ncn[nH]2)cc1 | 19819* | 5.9 | -16.7 | -0.7 | 5.3 | -8.9
O=C(Nc1nncs1)c1cccc(S(=O)(=O)N2CCOCC2)c1 | 16353* | 0.7 | 7.2 | i | 0.4 | -0.4
CCNC(=O)c1oc2c(c1C)C(=O)CC(C)(C)C2 | 20892* | 1.9 | 6.0 | i | -0.9 | -20.1
Cc1ccccc1NC(=O)OCc1cn(-c2ccc(Cl)cc2)nn1 | 22413* | -0.1 | 0.7 | i | 1.3 | -4.1
O=C(NCc1ccco1)c1[nH]c(C(F)(F)F)nc1-c1ccccc1 | 5875 | -0.5 | x | x | 2.5 | 3.0
O=C(Cn1cncn1)N/N=C/c1cccc2ccccc12 | 2178 | 0.3 | 0.3 | -3.8 | 0.6 | -1.3
C#CCOc1ccc(C2C3=C(COC3=O)Nc3cc4c(cc32)OCO4)cc1OC (stereo not given) | 4356 | -0.3 | 61.4* | -0.9 | -3.3 | -3.7
Cc1ccc(OCC(=O)N2CCN(c3nnc(-c4ccc(C)cc4)c4ccccc34)CC2)cc1 | 22360* | 2.0 | -4.0 | -2.4 | 3.3 | -1.9
SMILES | Autofluor counter | BoNT-A LC inh2 | BJeLR lethal | BH1578 lux ind | BoNT-F LC inh | Anthrax LF inh2
CCCc1nc2scc(-c3ccccc3)c2c(=O)n1N | 23965* | -1.8 | x | 0.9 | 0.4 | -0.9
COc1ccc(CN2C(=O)C(CC(=O)NCCCN(C)C)CC(C(=O)N(C)C)=C2C)cc1 (stereo not given) | 2918 | 0.1 | x | i | -11.3 | -10.0
Cc1ccc(-c2nnc(-c3ccncc3)n2-c2ccc(C)cc2)cc1 | 21828* | u | 4.5 | 4.2 | 0.0 | -1.9
COc1ccc(S(=O)(=O)Nc2ccccc2OC)cc1C | 6268 | -0.8 | 7.2 | 1.5 | -7.3 | -4.3
CC1NC(=O)c2cccnc2-n2c1nc1cc(F)ccc1c2=O (stereo not given) | 3840 | -0.8 | x | -0.6 | -11.7 | -7.5
COc1ccc(C(C)NC(=O)c2ccoc2C)cc1OC (stereo not given) | 24236* | -3.9 | -4.8 | 1.2 | -6.2 | -1.8
O=C(CCNC(=O)N1CC(=O)Nc2ccccc21)NCc1cccc(C(F)(F)F)c1 | 3410 | -0.4 | x | i | 3.8 | -4.8
O=C(COC(=O)[C@H](Cc1ccccc1)NS(=O)(=O)c1ccccc1F)NC1CCCCC1 | 18375* | 6.8 | 0.0 | i | 12.5 | -22.4
Cc1ccccc1Cn1ccc(-c2ccc3c(c2)OCO3)n1 | 20609* | u | -14.7 | i | -2.5 | 0.3
COCCNC(=O)C1CCCN(C(=O)c2ccc(C(F)(F)F)nc2C)CC1 (stereo not given) | 3927 | 0.0 | x | -0.5 | 4.3 | -8.3
OC[C@@H]1CN(Cc2cccs2)C[C@H](n2cnc3c(NCc4ccc(F)cc4)ncnc32)O1 | 3855 | -0.4 | x | -1.1 | -0.1 | -6.3
O=c1oc2cc(OCc3nn[nH]n3)ccc2c2c1CCCC2 | 18827* | 6.9 | -2.8 | 1.7 | 11.7 | -5.2
COC(=O)CCS(=O)(=O)c1nc(-c2ccccc2)cc(C(F)(F)F)n1 | 21982* | 2.4 | 2.7 | i | 2.4 | -1.2
CN(C)c1ccc(/C=C/C=C/c2sc3ccccc3[n+]2C)cc1 | x | x | 58.7* | -0.5 | x | x
CC1CCCN(C(=O)CSc2cnc3ccccc3n2)C1 (stereo not given) | 19588* | 0.2 | -11.3 | -1.7 | -4.1 | -0.8
O=C1[C@@H]2[C@H](Cc3ccc(O)cc3)N[C@]3(C(=O)Nc4ccccc43)[C@@H]2C(=O)N1c1ccc(F)cc1 | 9543 | -0.7 | 11.4 | i | 1.7 | 14.9
Clc1ccc(OCc2nnc(SCc3nnc(-c4ccccc4)o3)o2)c(Cl)c1 | 17010* | -1.8 | 1.8 | 5.8 | -4.5 | 0.1
CCN(CC)c1ccc(/C=C2\CCC(/C=C(\C#N)C(=O)Nc3ccccc3F)=C2N2CCOCC2)cc1 | 3080 | 39.8* | 14.2 | -0.3 | -18.3 | 9.1
O=C(Nc1ccncc1)c1cc(C2CCCCN2C(=O)CCc2ccccc2)on1 (stereo not given) | 3589 | 0.3 | x | -0.4 | 4.9 | -4.4
COc1ccc(NC(=O)C2CCN(c3cc(-c4ccccc4)nc4ncnn34)CC2)cc1OC | 20978* | u | x | i | -1.0 | 0.6
Cn1nc(NC(=O)C(F)(F)F)c2ncc(-c3ccccc3)nc21 | 3945 | -0.1 | x | -1.4 | 4.0 | -3.1
CN(C)c1ccc(C(=O)/C=C/c2cccnc2)cc1 | 3094 | -1.6 | 5.6 | -1.1 | -5.8 | -1.4
CCc1ccc(NC(=O)CC2NCCNC2=O)cc1 (stereo not given) | 11220 | 0.4 | -14.5 | -0.4 | -2.7 | -0.1
Cc1ccc2cc(C(c3nnnn3C3CCCC3)N3CCN(c4ccccc4)CC3)c(=O)[nH]c2c1 (stereo not given) | 9107 | 1.1 | -0.1 | i | 5.7 | -1.1
CC(C)(C)c1ccc(C(=O)N2CCC2(C)C(=O)Nc2cccc3ncccc23)cc1 (stereo not given) | 3555 | 0.3 | x | -0.2 | -1.3 | -0.1
